Bioassay records as filed in PubChem.
MPTP inh: blocks calcium-induced mitochondrial swelling | 360,000 tested, 1.4% active | isolated mouse mitochondria, Ca2+ swelling absorbance, 30 min | inhibition, % at 10 µM;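 active means inhibition of 50% or more, scaled per plate between neutral and stimulator controls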;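 further: 0% = DMSO wells given calcium and 100% = 1 mM EGTA wells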
SUMO Mot1 rescue: inhibitors of SUMOylation pathway: yeast Mot1-301 growth rescue; S. cerevisiae Mot1-301 growth rescue, ATP luminescence, 38.5C; percent above DMSO median, 100 means doubled; growth rescue, % at 18.8 µM; 320,000 tested, 1% active;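 active means every valid replicate shows activation above 250% relative to neutral control wells; inactive means the rest, any valid replicate at or below 250%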;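 further: OY570 slx delta 5 strain wells were the positive control but not used for scaling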
FAS-TE inh: FAS thioesterase (human) inhibition; P49327; recombinant FAS-TE, OMFH fluorogenic substrate, fluorescence endpoint; inhibition, % at 15 µM; 360,000 tested, 0.67% active; AID 602261;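 active means compounds whose normalised, plate-corrected inhibition of enzyme fluorescence in the single-dose primary screen is 50% or more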;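 further: 0% = DMSO with enzyme and 100% = substrate without enzyme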
Target sequence (P49327 whole entry, looked up): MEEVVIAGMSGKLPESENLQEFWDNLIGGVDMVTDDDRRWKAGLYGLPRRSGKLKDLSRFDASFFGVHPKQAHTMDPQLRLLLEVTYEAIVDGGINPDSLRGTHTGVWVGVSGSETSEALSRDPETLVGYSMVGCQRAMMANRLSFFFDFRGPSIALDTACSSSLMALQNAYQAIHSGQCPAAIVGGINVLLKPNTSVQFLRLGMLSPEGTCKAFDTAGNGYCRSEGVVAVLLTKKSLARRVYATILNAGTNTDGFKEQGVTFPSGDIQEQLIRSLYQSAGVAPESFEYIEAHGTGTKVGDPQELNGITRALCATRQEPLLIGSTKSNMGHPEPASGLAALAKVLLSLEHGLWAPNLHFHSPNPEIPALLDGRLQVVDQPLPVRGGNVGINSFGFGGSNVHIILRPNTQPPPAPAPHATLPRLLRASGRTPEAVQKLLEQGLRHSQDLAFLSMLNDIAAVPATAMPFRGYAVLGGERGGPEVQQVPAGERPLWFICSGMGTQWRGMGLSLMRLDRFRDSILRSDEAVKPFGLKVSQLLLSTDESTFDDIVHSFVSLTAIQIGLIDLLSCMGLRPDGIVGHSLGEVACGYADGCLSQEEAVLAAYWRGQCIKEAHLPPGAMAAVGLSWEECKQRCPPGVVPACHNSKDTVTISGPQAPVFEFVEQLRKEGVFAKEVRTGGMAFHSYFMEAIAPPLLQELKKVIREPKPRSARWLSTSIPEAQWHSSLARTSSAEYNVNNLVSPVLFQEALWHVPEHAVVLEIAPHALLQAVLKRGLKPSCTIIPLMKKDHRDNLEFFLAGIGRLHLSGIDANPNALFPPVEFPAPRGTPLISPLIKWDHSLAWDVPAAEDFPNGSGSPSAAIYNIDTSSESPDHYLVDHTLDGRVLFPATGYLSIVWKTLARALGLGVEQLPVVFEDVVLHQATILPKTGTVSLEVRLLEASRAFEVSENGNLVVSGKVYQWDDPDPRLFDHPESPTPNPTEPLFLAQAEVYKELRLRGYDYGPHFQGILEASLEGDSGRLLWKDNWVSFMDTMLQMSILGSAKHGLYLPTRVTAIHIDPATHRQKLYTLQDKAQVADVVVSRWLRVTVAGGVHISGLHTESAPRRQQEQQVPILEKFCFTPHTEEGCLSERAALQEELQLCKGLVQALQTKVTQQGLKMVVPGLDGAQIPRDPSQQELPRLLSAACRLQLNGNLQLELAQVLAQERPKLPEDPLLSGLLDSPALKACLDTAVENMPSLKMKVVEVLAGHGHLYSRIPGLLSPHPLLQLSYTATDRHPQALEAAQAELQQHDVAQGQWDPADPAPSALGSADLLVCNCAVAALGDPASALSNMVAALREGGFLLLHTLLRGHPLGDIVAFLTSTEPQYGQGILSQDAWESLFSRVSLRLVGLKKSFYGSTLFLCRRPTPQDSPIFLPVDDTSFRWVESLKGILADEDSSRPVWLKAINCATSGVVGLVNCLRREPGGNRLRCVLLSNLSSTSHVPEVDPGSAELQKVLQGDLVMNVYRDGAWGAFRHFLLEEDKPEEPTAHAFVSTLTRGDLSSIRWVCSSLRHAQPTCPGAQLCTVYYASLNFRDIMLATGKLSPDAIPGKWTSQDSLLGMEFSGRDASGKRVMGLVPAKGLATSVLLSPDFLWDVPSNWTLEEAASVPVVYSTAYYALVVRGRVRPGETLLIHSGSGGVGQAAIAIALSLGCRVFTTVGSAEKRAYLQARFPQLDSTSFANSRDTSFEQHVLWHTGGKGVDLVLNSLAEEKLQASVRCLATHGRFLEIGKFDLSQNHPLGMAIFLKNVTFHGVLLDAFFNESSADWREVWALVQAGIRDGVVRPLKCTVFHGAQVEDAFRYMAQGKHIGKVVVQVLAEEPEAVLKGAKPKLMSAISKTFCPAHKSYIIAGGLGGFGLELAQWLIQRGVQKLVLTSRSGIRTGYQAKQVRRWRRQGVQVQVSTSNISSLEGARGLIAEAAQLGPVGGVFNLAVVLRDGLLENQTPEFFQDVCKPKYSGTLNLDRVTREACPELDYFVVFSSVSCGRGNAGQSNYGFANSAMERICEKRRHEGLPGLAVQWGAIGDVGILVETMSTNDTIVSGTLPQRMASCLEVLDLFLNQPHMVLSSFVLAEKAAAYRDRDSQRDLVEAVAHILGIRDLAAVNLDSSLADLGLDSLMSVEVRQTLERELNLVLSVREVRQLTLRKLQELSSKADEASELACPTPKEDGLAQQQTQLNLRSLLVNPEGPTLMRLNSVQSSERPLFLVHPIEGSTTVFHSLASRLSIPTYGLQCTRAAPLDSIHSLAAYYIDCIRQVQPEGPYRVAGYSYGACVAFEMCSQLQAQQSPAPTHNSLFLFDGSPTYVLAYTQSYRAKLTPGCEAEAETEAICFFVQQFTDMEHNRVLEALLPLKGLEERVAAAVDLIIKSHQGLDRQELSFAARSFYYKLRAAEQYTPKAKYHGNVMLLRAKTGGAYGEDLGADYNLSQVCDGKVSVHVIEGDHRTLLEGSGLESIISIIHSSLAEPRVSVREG
CR mimetic SO: yeast age-related superoxide inhibition as caloric restriction mimetic; 330,000 tested, 0.18% active; S. cerevisiae aged cells, superoxide DHE fluorescence; active compounds read low; superoxide response (% of plate mean), % at 10 µM;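 active means superoxide response under a set limit, about three screen SD below normal, cut at about 65% in these data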;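 further: yeast aged for seven days with compound at 30 °C before DHE staining; 100% = average MFI of all compound-treated wells on the plate with controls excluded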
H9c2 protect: myocardial damage modulation in H9c2 cells; 360,000 tested, 0.63% active; protection from H2O2 cell death, % at 20 µM; H9c2 cardiomyocytes, H2O2 injury protection, ATPLite, 2 h;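 active means compounds giving at least 50% protection of heart cells from peroxide-induced death in the single-dose screen, raw or plate-pattern-corrected value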;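 further: 0% = DMSO wells with peroxide and 100% = DMSO wells without peroxide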
aDG glyco act: increases alpha dystroglycan glycosylation; 360,000 tested, 0.22% active; AID 624168; activation, % at 10 µM; Pro5-aDG cells, alpha-DG glycosylation AlphaScreen (IIH6); 0% Pro5, 100% B10-LARGE cell signal;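 active means activation of at least 8% versus controls, or a plate z-score of at least 8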;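 further: Pro5 are CHO cells carrying HIG-tagged alpha-DG that lacks glycosylation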
MPTP counter: membrane potential counter-screen of mitochondrial pore inhibitors. isolated mitochondria, Rhodamine 123 fluorescence. shares compounds with MPTP inh. inhibition, % at 10 µM. 5,000 tested, 78% active; in the data active means inhibition above about 22%;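 further: 0% = DMSO vehicle and 100% = positive control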
MPTP abs DR: MPTP inhibition, dose response swelling confirmation; shares compounds with MPTP inh; isolated mitochondria swelling, absorbance; IC50, µM; 780 tested, 58% active; AID 651561; in the data active means IC50 below about 20 µM
MPTP counter DR: MPTP inhibitor counter-screen activity, dose response | AID 651564 | 780 tested, 49% active | isolated mitochondria counterscreen, fluorescence read-out | shares compounds with MPTP inh | IC50, µM; in the data active means IC50 below about 80 µM
* marks the source's active call; other numbers are inactive results. In the library only some 3.8% were active in any assay of this set; here they are far more common.

For Cc1ccc2cc(CN(CCN(C)C)C(=O)Nc3ccc(Cl)cc3)c(=O)[nH]c2c1 the results were MPTP inh 92*, SUMO Mot1 rescue 0, FAS-TE inh 2, CR mimetic SO 86, H9c2 protect -18, aDG glyco act 2 and MPTP counter 100*.
For Cc1ccc(C(CC(=O)c2ccc(Cl)cc2)C(=O)O)cc1 (stereo not given) the results were MPTP inh 2, SUMO Mot1 rescue 25, FAS-TE inh -3, CR mimetic SO 109, H9c2 protect 0 and aDG glyco act 0.
Screening Cc1ncoc1C(=O)NC1CCCc2c1cnn2-c1ccc(C(C)(C)C)cc1 (stereo not given) returned MPTP inh 79*, FAS-TE inh 4, H9c2 protect -21, aDG glyco act 4 and MPTP counter 94*.
CN(C)S(=O)(=O)c1cccc(CSCc2cccc(S(=O)(=O)N(C)C)c2)c1 was read as MPTP inh 79*, SUMO Mot1 rescue 0, FAS-TE inh 14, CR mimetic SO 111, H9c2 protect -17, aDG glyco act 1 and MPTP counter 88*.
For COc1cc(NS(=O)(=O)c2ccc(-n3cccn3)cc2)cc(OC)c1 the results were MPTP inh 60*, FAS-TE inh 0, H9c2 protect -18, aDG glyco act 0 and MPTP counter 71*.
`Cc1nn(-c2ccc(Cl)cc2)c2[nH]c(CCl)cc(=O)c12` gave MPTP inh 81*, SUMO Mot1 rescue -7, FAS-TE inh 1, CR mimetic SO 88, H9c2 protect -4, aDG glyco act 0 and MPTP counter 81*.
`CCc1ccc([C@@H]2CC=C(C(=O)O)[C@H](c3ccc(C)cc3)N2S(=O)(=O)c2ccc(C)cc2)cc1` gave MPTP inh 0, FAS-TE inh 6, CR mimetic SO 87, H9c2 protect -2 and aDG glyco act 0.
For CCOC(=O)/C(C#N)=C/c1ccc(SC)cc1 the results were MPTP inh 1, SUMO Mot1 rescue 14, FAS-TE inh -1, CR mimetic SO 108, H9c2 protect -3 and aDG glyco act 0.
For CC(C)COC(=O)N(C)C[C@H]1OCc2cn(nn2)CCCC(=O)N([C@H](C)CO)C[C@@H]1C the results were MPTP inh 0, FAS-TE inh 1, H9c2 protect 10 and aDG glyco act 0.
O=C(NCC1CCCCC1)c1cc2ccccc2cc1O was read as MPTP inh 59*, SUMO Mot1 rescue -5, FAS-TE inh 13, CR mimetic SO 113, H9c2 protect -14, aDG glyco act 0 and MPTP counter 81*.
Screening CN(C)c1cc[n+](CC(=O)Nc2ccc(Oc3ccccc3)cc2)cc1 returned MPTP inh 70*, SUMO Mot1 rescue 0, FAS-TE inh 3, CR mimetic SO 104, H9c2 protect 4, aDG glyco act 0 and MPTP counter 56*.
Screening CSc1ccccc1NC(=O)CSc1nnnn1-c1ccccc1SC returned MPTP inh 3, SUMO Mot1 rescue -10, FAS-TE inh 10, CR mimetic SO 101, H9c2 protect -11 and aDG glyco act 0.
CCOc1ccc(NC(=O)C[n+]2ccc(N(C)C)cc2)cc1 was read as MPTP inh 0, SUMO Mot1 rescue -28, FAS-TE inh -9, CR mimetic SO 107, H9c2 protect 5 and aDG glyco act 0.
c1ccc(-c2nnc(-c3ccccn3)c(-c3ccccn3)n2)nc1 was read as MPTP inh 2, SUMO Mot1 rescue 2, FAS-TE inh -7, CR mimetic SO 106, H9c2 protect -1 and aDG glyco act 0.
O=C(CN1CCCc2ccccc21)Nc1cccc(S(=O)(=O)N2CCCC2)c1 was read as MPTP inh -1, FAS-TE inh 10, H9c2 protect -10 and aDG glyco act 0.
`N#Cc1c(NC(=S)NC(=O)c2ccccc2)sc2c1CCCC2` gave MPTP inh 86*, SUMO Mot1 rescue 52, FAS-TE inh -1, CR mimetic SO 93, H9c2 protect -4, aDG glyco act 0, MPTP counter 15, MPTP abs DR inactive and MPTP counter DR 6.7*.
CCOCCCNC(=O)C(c1ccc(OC)cc1)N(Cc1cccs1)C(=O)CNC(C)=O (stereo not given) was read as MPTP inh -2, SUMO Mot1 rescue 5, FAS-TE inh -9, CR mimetic SO 92, H9c2 protect 1 and aDG glyco act 0.
Screening COc1ccc2c(C)cc(SCC(=O)NC3CCCC3)nc2c1 returned MPTP inh 0, SUMO Mot1 rescue -5, FAS-TE inh 1, CR mimetic SO 97, H9c2 protect 1 and aDG glyco act 0.
For N=C1/C(=C/c2coc3ccccc3c2=O)C(=O)N=C2SC(c3ccco3)=NN12 the results were MPTP inh 64*, SUMO Mot1 rescue 9, FAS-TE inh -50, CR mimetic SO 85, H9c2 protect 0, aDG glyco act 0 and MPTP counter 71*.
Cc1c(Cl)cccc1NC(=S)NCCC(c1ccccc1)c1ccccc1 was read as MPTP inh 62*, SUMO Mot1 rescue 6, FAS-TE inh 22, CR mimetic SO 91, H9c2 protect -18, aDG glyco act 2 and MPTP counter 87*.
For Cc1ccc(OC/C(O)=C(\C#N)c2nc3ccccc3s2)cc1 the results were MPTP inh 73*, SUMO Mot1 rescue -3, FAS-TE inh 0, CR mimetic SO 105, H9c2 protect -33, aDG glyco act 0 and MPTP counter 43*.
`COc1ccc(CN2CC(=O)N(c3ccc(C)cc3C)C2=S)cc1OC` gave MPTP inh 2, SUMO Mot1 rescue -10, FAS-TE inh 2, CR mimetic SO 123, H9c2 protect 8 and aDG glyco act 0.
`O=C(COc1ccccc1Cl)Nc1ccccc1C(=O)N1CCOCC1` gave MPTP inh 0, SUMO Mot1 rescue 1, FAS-TE inh -6, CR mimetic SO 96, H9c2 protect -6 and aDG glyco act 0.
For COc1cc(C2SCCS2)cc(Br)c1Oc1ncccc1[N+](=O)[O-] the results were MPTP inh 58*, SUMO Mot1 rescue -5, FAS-TE inh 39, CR mimetic SO 94, H9c2 protect -12, aDG glyco act 0 and MPTP counter 33*.
